Consider 40 molecules from PubChem BioAssay (NCATS).

Molecules are shown by their SMILES. Results filed as inconclusive are left out. Entries that show only a call come without a potency. The source made the active and inactive calls. The call rests on the fitted dose curve; in most records, active means well fitted cell-killing curve with a large enough effect; inconclusive means small, poorly fitted or top-dose-only effect; inactive means flat fitted curve, though single readings scatter.

The nature of the test: Cell Viability - LYMP2-025 (AID 976).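 Further: cells exposed to compound for 24 h at 37 °C.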 The following applies: LYMP2-025 lymphoblastoid cell viability; series mostly up to 92.2 µM. The text has this: NIH Chemical Genomics Center [NCGC]
NIH Molecular Libraries Screening Centers Network [MLSCN]
National Institutes of Environmental Health Sciences [NIEHS]
National Toxicology Program [NTP]
We have developed a 1536-well cell-based assay for quantitative high throughput screening (qHTS) against a number of cell lines to determine in vitro cytotoxicity of small molecules. This particular assay uses a human lymphoblastoid cell line (LYMP2-025) purchased from Coriell Institute for Medical Research.
NCGC Assay Protocol Summary:
The CellTiter-Glo luminescent cell viability assay (Promega) is a homogeneous method to measure the number of viable cells in culture. The end point readout of this assay is based on quantitation of intracellular ATP, an indicator of metabolic activity, using the luciferase reaction. Luciferase catalyzes the oxidation of beetle Luciferin to oxyluciferin and light in the presence of ATP. The luminescent signal is proportional to amount of ATP present.
Using the CellTiter-Glo luminescent cell viability assay, the amount of cellular ATP was measured in the lymphoblastoid cell line with complete culture medium following compound treatment for 24 hours. The assay was performed in opaque white Kalypsys 1536-well plates. In the screen, tetraoctylammonium bromide was used as positive control. Library compounds were measured for their ability to cause acute toxicity in the cell line, as reflected by a decrease in intracellular ATP levels, in a concentration-dependent manner. […] AC50 values were determined from concentration-response data modeled with the standard Hill equation.
qHTS protocol for CellTiter Glo lymphoblastoid cellular assay
[Step] [Parameter] [Value] [Description]
1. Reagent; 5 uL; 2500 lymphoblastoid cells/well
2. Time; 5 hr; 37 C incubation
4. Controls; 23 nL; Tetraoctylammonium bromide 6.4pM to 92 uM
5. Time; 24 hr; 37 C incubation
6. Reagent; 5 uL; CellTiter Glo reagent
7. Time; 30 min; Room Temperature
8. Detection; Luminescence; Viewlux plate reader
Keywords: cell viability, cytotoxicity, lymphoblastoid cell line, luminescence, NTPHTS, NTPHTS_NCGC, NIEHS, DSSTox, MLSMR, MLSCN, NIH Roadmap, qHTS, NCGC
Consider `Oc1c(Cl)cccc1Cl`, for which the Potency entry was “inactive”.
`CCCCCCCCCCCCCl`: the Potency entry is “inactive”.
Take `CCCCC(CC)COC(=O)c1ccc(C(=O)OCC(CC)CCCC)c(C(=O)OCC(CC)CCCC)c1` (stereo not given): the Potency entry is “inactive”.
For `C=CCOCC1CO1` (stereo not given), the Potency entry was “inactive”.
With `BrC(Br)Br` the entry was “inactive”.
In the case of `Cc1cc(C)cc(OP(=O)(Oc2cc(C)cc(C)c2)Oc2cc(C)cc(C)c2)c1`, the Potency result is “inactive”.
With `Clc1ccc(C(c2ccccc2Cl)C(Cl)(Cl)Cl)cc1` (stereo not given), the Potency entry is “inactive”.
For `Oc1cccc(Cl)c1`, the Potency entry is “inactive”.
With `CCCN(CCC)c1c([N+](=O)[O-])cc(C(F)(F)F)cc1[N+](=O)[O-]` the entry was “inactive”; with `Cc1ccc(N=C=O)cc1N=C=O`, “inactive”.
Take `O=[N+]([O-])c1ccc2c3c(cccc13)CC2`: the Potency result is “inactive”.
With `CNC(=O)O/N=C/C(C)(C)S(C)=O` (stereo not given) the entry was “inactive”; with `S=c1[nH]c2ccccc2[nH]1`, “inactive”; with `CC1CC(=O)O1` (stereo not given), “inactive”.
With `ClC(Cl)C(Cl)Cl` the entry was “inactive”; with `Clc1ccc(C(Cl)(Cl)Cl)c(Cl)c1`, “inactive”; with `CCCCOC(C)=O`, “inactive”.
Consider `C=CC(=O)OCCO`, for which the Potency result is “inactive”.
As to `C[N+](=O)[O-]`, the Potency result is “inactive”.
With `O=[N+]([O-])c1ccccc1-c1ccccc1` the entry was “inactive”.
Regarding `C(CCOCC1CO1)COCC1CO1` (stereo not given), the Potency result was “inactive”.
For `Brc1ccc(Oc2ccc(Br)cc2Br)c(Br)c1`, the Potency entry was “inactive”.
For `CC(C)(Cl)Cl`, the Potency entry was “inactive”.
With `ClC(Cl)c1ccccc1` the entry was “inactive”; with `Nc1cc(Cl)cc(C(=O)O)c1Cl`, “inactive”.
With `CCOP(=S)(OCC)SCCSCC`, the Potency entry was “inactive”.
With `O=[N+]([O-])c1cccc(O)c1` the entry was “inactive”; with `C=CC(=O)OCC(CC)CCCC` (stereo not given), “inactive”.
For the molecule `CN(C)c1ccc(N=Nc2ccccc2)cc1`, the Potency entry is “inactive”.
On to `Nc1ccc([N+](=O)[O-])cc1N`, for which the Potency result is “inactive”.
On to `Nc1ccc2ccccc2c1`, for which the Potency entry is “inactive”.
Take `CCNCC`: the Potency result was “inactive”.
As for `ClC(Cl)Br`, the Potency result is “inactive”.
For the molecule `Cc1ccc(N)c(N)c1`, the Potency entry is “inactive”.
For `CCOC(=O)CC(SP(=O)(OC)OC)C(=O)OCC` (stereo not given), the Potency entry was “inactive”.
With `O=Cc1ccc2c(c1)OCO2` the entry was “inactive”; with `ClC=CCl`, “inactive”; with `O=P(OCCCl)(OCCCl)OCCCl`, “inactive”.
With `O=[N+]([O-])CCO` the entry was “inactive”.
As to `CC(C)CON=O`, the Potency entry was “inactive”.
